Sampled rows, rich in hits. Any-hit rate of the full collection: about 17%.
TDP1 cell CPT – growth inhibition of DT40 Tdp1-/-;hTDP1 cells with camptothecin (screen for TDP1 inhibitors) | Potency, µM (titrated, usually from 46.2 µM), usual class: inhibitors | actives 12% (n = 420,000) | chicken DT40 Tdp1-/-;hTDP1 cells + 20 nM CPT, ATP luminescence, 48 h; note: nearly all actives have a fitted effect of over 55% in size
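Chicken DT40 Tdp1-/- cells stably complemented with human TDP1 were seeded at 400 cells/well in medium containing 20 nM camptothecin, exposed to pin-transferred compounds, and grown at 37 °C for at least 48 hr. Viability was read as ATP luminescence.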
ClpP mod – qHTS Assay for Activators of ClpP; ATP-dependent Clp protease proteolytic subunit (Bacillus subtilis (strain 168)), P80244; Potency, µM (highest dose often 57.5 µM); AID 651965, 2013; actives 1.9% (n = 340,000); purified B. subtilis ClpP, FRET peptide cleavage, 20 min; active = well fitted falling curve with a large enough effect; inconclusive = small, poorly fitted or top-dose-only effect; inactive = no such curve, though single readings can be large or run the other way; note: the source files actives as falling curves though it sought activators and does not explain the sign; nearly all actives have a fitted effect of over 65% in size
Target sequence (P80244 whole entry, looked up): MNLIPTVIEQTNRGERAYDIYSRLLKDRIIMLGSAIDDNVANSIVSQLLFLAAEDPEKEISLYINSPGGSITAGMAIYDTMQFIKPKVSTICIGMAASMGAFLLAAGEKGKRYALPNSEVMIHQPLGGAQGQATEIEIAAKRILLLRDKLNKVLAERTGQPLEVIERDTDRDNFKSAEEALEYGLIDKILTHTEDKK
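ClpP 10 microg/mL final, pH 8 Tris/KCl buffer with BSA, glycerol, Tween-20; compound pinned in; FRET-FV substrate; RT 20 min; Ex320/Em430; ΔFRET vs ADEP 5.8 microM, DMSO, no enzyme.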
TDP1 inh – TDP1 (human) enzyme inhibition. recombinant TDP1, AlphaScreen DNA substrate cleavage. Potency, µM (doses to about 130 µM), hits mostly inhibitors. actives 0.28% (n = 350,000); note: nearly all actives have a fitted effect of over 40% in size
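Enzyme-compound mixtures sat 15 min at room temperature, followed by a 5 min reaction with 15 nM final substrate and 10 min with AlphaScreen beads. Recombinant human Tdp1 was used at 1 nM final.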
TDP1 cell noCPT – qHTS for Inhibitors of human tyrosyl-DNA phosphodiesterase 1 (TDP1): qHTS in cells in absence of CPT; DT40 Tdp1-/- hTDP1 cells, no CPT, ATP luminescence, 48 h; Potency, µM (highest dose often 46.2 µM), hits mostly inhibitors; actives 15% (n = 420,000); AID 686978, 2013; note: nearly all actives have a fitted effect of over 55% in size
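Compound effects on proliferation are scored in DT40 Tdp1-/-;hTDP1 cells in the absence of CPT. ATP levels (CellTiter-Glo luminescence) are recorded after a ≥48 hr, 37 °C incubation.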
Numbers stand for hits; [ ] = dose if it differs, or a comment. Unless noted, calls come from the whole dose curve; as a rule, active = well fitted curve in the direction sought with a large enough effect; inconclusive = small, poorly fitted or top-dose-only effect, or another doubt; inactive = no such curve, though single readings can be large; an effect the other way counts as inactive or inconclusive.

CC(C)=CCC[C@H](C)C[C@@H]1Cc2[nH]c(=S)[nH]c(=O)c2[C@@H](c2ccc(F)cc2)O1 was read as TDP1 cell CPT inconclusive, ClpP mod inactive and TDP1 cell noCPT 26µM.
CN(C(=O)COC(=O)/C=C/c1ccc(F)cc1)c1c(N)n(Cc2ccccc2)c(=O)[nH]c1=O was read as TDP1 cell CPT inconclusive, ClpP mod inactive and TDP1 cell noCPT inconclusive.
For CCOC(=O)N1CCc2c(sc3c2c(=O)n(Cc2ccccc2)c(=O)n3Cc2ccccc2F)C1 the results were TDP1 cell CPT inconclusive, ClpP mod inactive, TDP1 inh inactive and TDP1 cell noCPT inconclusive.
`CCNC(=O)CCCN1C(=O)CCn2nc(-c3cccn3C)cc21` gave TDP1 cell CPT inactive, ClpP mod inactive, TDP1 inh inactive and TDP1 cell noCPT inactive.
For CSCCC(NC(=O)C1CCCC1)c1nnc2ccccn12 (centres undefined) the results were TDP1 cell CPT inactive, ClpP mod inactive, TDP1 inh inactive and TDP1 cell noCPT inactive.
NC(c1csc(Nc2ccc(C(F)(F)F)cn2)n1)C1CCCCC1 (centres undefined) was read as TDP1 cell CPT 23µM, ClpP mod inactive and TDP1 cell noCPT 21µM.
Screening CN(C)CCNc1ncnc2c1sc1nc(N3CCOCC3)c3c(c12)CC(C)(C)SC3 returned TDP1 cell CPT inconclusive, ClpP mod inactive, TDP1 inh inactive and TDP1 cell noCPT 20.6µM.
For Cc1cc(Nc2cccc([N+](=O)[O-])c2)c2ccccc2n1 the results were TDP1 cell CPT inconclusive, TDP1 inh inactive and TDP1 cell noCPT inconclusive.
Screening CCOc1ccccc1NC(=O)C(=O)CC(=O)c1ccc(OC)cc1 returned TDP1 cell CPT inconclusive and TDP1 cell noCPT 21µM.
`O=C(Nc1ccc(Cl)cc1)C1Cc2c(-c3ccc(Cl)cc3)ccnc2O1` (centres undefined) gave TDP1 cell CPT 23µM, ClpP mod inactive and TDP1 cell noCPT 21µM.
For COC(=O)c1ccc(CN(C)S(=O)(=O)c2cccs2)cc1 the results were TDP1 cell CPT inactive, TDP1 inh inactive and TDP1 cell noCPT inactive.
Screening COc1ccc(-n2nc(C(=O)NCCc3ccc(OC)c(OC)c3)c3c4ccccc4n(C)c3c2=O)cc1 returned TDP1 cell CPT 16.4µM, ClpP mod inactive, TDP1 inh inactive and TDP1 cell noCPT 14.6µM.
For COc1ccc(-c2nc3c4ccccc4ccn3c2C=O)cc1 the results were TDP1 cell CPT inactive, TDP1 inh inactive and TDP1 cell noCPT inactive.
Fc1ccc(-c2nc3c4ccccc4ccn3c2Cc2ccsc2)cc1 was read as TDP1 cell CPT 14.6µM, ClpP mod inactive and TDP1 cell noCPT 14.6µM.
For Cc1ccc(C(=O)CC2(O)C(=O)N(Cc3ccc4c(c3)OCO4)c3ccccc32)cc1 (centres undefined) the results were TDP1 cell CPT inconclusive, ClpP mod 16µM, TDP1 inh inactive and TDP1 cell noCPT inconclusive.
Screening O=C(Cn1cc2c(n1)CCCCC2)Nc1ccccc1Br returned TDP1 cell CPT inactive, ClpP mod inactive and TDP1 cell noCPT inactive.
Screening CCCCN(C(=O)c1cc(S(=O)(=O)N2CCOCC2)ccc1N1CCOCC1)c1ccccc1 returned TDP1 cell CPT inactive, ClpP mod inactive and TDP1 cell noCPT inactive.
For CCN(c1ccccc1)S(=O)(=O)c1ccc(N2CCN(c3ccc(OC)cc3)CC2)nc1 the results were TDP1 cell CPT 12µM, ClpP mod inactive, TDP1 inh inactive and TDP1 cell noCPT inconclusive.
`O=c1c2ccccc2nc(-c2ccccc2)n1Cc1ccccc1` gave TDP1 cell CPT inactive, ClpP mod inactive, TDP1 inh inactive and TDP1 cell noCPT 25.9µM.
For CCOC(=O)c1cc(CC)sc1NC(=O)C1CC(=O)NN1Cc1ccccc1 (centres undefined) the results were TDP1 cell CPT inconclusive, ClpP mod inactive, TDP1 inh inactive and TDP1 cell noCPT 16µM.
For C=CC[C@@H](CC(=O)N[C@H](CO)Cc1ccccc1)C(=O)N[C@H](COC(=O)[C@@H](CC=C)CC(=O)OC(C)(C)C)Cc1c[nH]c2ccccc12 the results were TDP1 cell CPT inconclusive, ClpP mod inactive, TDP1 inh inactive and TDP1 cell noCPT inconclusive.
Cc1ccc(C)n1-c1ccc(N(C)C)cc1 was read as TDP1 cell CPT inconclusive, ClpP mod inactive, TDP1 inh inactive and TDP1 cell noCPT 29.1µM.
CCc1c(-c2ccccc2)ncn1Cc1cccc(-c2ccccc2)c1 was read as TDP1 cell CPT 8.2µM, ClpP mod inactive and TDP1 cell noCPT 8.2µM.
Cc1cc(NC(=O)Nc2cccc([N+](=O)[O-])c2)no1 was read as TDP1 cell CPT inactive, ClpP mod inactive, TDP1 inh inactive and TDP1 cell noCPT inactive.
For CCCOc1ccc(/C=C/C(=O)OCC(=O)N(C)c2c(N)n(Cc3ccccc3)c(=O)[nH]c2=O)cc1OCC the results were TDP1 cell CPT inconclusive, ClpP mod inactive, TDP1 inh inactive and TDP1 cell noCPT 16.4µM.
Screening Cc1ccc(C)c(Nc2cc(C)nc(-c3ccccc3O)n2)c1 returned TDP1 cell CPT 6.51µM, ClpP mod inactive and TDP1 cell noCPT 5.8µM.
For COc1ccc2[nH]c(=O)c(CN(C(=O)C3CCCO3)c3ccc(C)c(C)c3)cc2c1 (centres undefined) the results were TDP1 cell CPT inactive, TDP1 inh inactive and TDP1 cell noCPT inconclusive.
`NS(=O)(=O)c1cccc(NC(=O)COC(=O)Cc2ccc(S(=O)(=O)N3CCCCC3)s2)c1` gave TDP1 cell CPT inactive, ClpP mod inactive, TDP1 inh inactive and TDP1 cell noCPT inactive.
`CCN(Cc1ccccc1)S(=O)(=O)c1ccc(C(=O)N(CCCN(C)C)c2nc3c(C)c(C)ccc3s2)cc1` gave TDP1 cell CPT inconclusive, TDP1 inh inactive and TDP1 cell noCPT 16.4µM.
Screening CCOc1ncccc1C(=O)NCCc1ccc(Cl)cc1 returned TDP1 cell CPT inconclusive, ClpP mod inactive and TDP1 cell noCPT inconclusive.
`CC(C)N=C(NS(=O)(=O)NC(=O)c1ccccc1)c1ccccc1` gave TDP1 cell CPT inactive, ClpP mod inactive, TDP1 inh inactive and TDP1 cell noCPT inactive.
COc1cc(=O)n2c(c1C(=O)NCc1ccco1)CCN(Cc1cccc(C)n1)CC2 was read as TDP1 cell CPT inactive[9.04 µM] and TDP1 cell noCPT inactive.
CC(=O)c1ccc(NC(=O)c2cc(-c3ccc(Cl)c(Cl)c3)on2)cc1 was read as TDP1 cell CPT inactive, ClpP mod inactive, TDP1 inh inactive and TDP1 cell noCPT inactive.
Screening C#CCN1C(=O)C(O)(CC(=O)c2ccc3c(c2)OCCO3)c2ccccc21 (centres undefined) returned TDP1 cell CPT inconclusive, ClpP mod inactive, TDP1 inh inactive and TDP1 cell noCPT 23µM.
For O=C(N/N=C/C(Cl)=C/c1ccc([N+](=O)[O-])cc1)C(=O)Nc1ccccc1C(=O)O the results were TDP1 cell CPT 5.17µM, TDP1 inh inconclusive and TDP1 cell noCPT 8.2µM.
Screening CCOc1ccc(N(C)S(=O)(=O)c2ccc(C)c(C(=O)NCCc3ccc(OC)cc3)c2)cc1 returned TDP1 cell CPT 23µM, ClpP mod inactive, TDP1 inh inactive and TDP1 cell noCPT inconclusive.

Source: PubChem BioAssay
